From PubChem
12-hLO inh – blocks human 12-lipoxygenase activity. P18054. purified 12-hLO, xylenol orange hydroperoxide absorbance. Potency, µM (titrated, usually from 57.1 µM), for inactives: at the top dose activity change, negative = inhibition, actives largely listed as inhibitors. 150,000 tested, 0.12% active; further: potency means the concentration at half of the fitted maximal effect; nearly all actives have a fitted effect of over 55% in size
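Hydroperoxide formation by human 12-lipoxygenase from 40 uM arachidonic acid was followed colorimetrically via ferric-xylenol orange complex, using the 573/405 nm absorbance ratio. Enzyme concentration was 150 nM, with 30 min reaction at room temperature.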
IMPase cell inh – IMPase inhibition in cells | AID 901 | CHO-M1 cells, IP1 accumulation, HTRF TR-FRET ratio | P97697 | inhibition (IP1 accumulation), % at 46.1 µM | 120,000 tested, under 10 active; active means well fitted curve in the direction sought with a large enough effect in the signal ratio, not every such curve was filed as active; inconclusive means small, poorly fitted or top-dose-only effect, or a change in a side signal; inactive means no such curve, though single readings can be large or run the other way; the % refers to the signal ratio;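 further: cells stimulated with carbachol in lithium chloride buffer; plate controls were DMSO basal wells for no effect and reference inhibitor wells for full effect; higher means more IMPase inhibition seen as more IP1 and lower FRET ratio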
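The IP-One HTRF competitive assay in carbachol-stimulated CHO-M1 cells quantifies cellular IP1. Compounds spanned up to 46 uM final, and activity is expressed as AC50 from concentration-response fits of the ratio and donor data.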
ALOX15B inhib – blocks human 15-lipoxygenase 2 activity | purified 15hLO-2, xylenol orange hydroperoxide absorbance | Potency, µM (top dose mostly 57.1 µM), without a hit: at the top dose activity change, negative = inhibition, most hits filed as inhibitors | 110,000 tested, 0.56% active | AID 881; further: potency means the concentration at half of the fitted maximal effect; nearly all actives have a fitted effect of over 60% in size
Target sequence (O15296 whole entry, looked up): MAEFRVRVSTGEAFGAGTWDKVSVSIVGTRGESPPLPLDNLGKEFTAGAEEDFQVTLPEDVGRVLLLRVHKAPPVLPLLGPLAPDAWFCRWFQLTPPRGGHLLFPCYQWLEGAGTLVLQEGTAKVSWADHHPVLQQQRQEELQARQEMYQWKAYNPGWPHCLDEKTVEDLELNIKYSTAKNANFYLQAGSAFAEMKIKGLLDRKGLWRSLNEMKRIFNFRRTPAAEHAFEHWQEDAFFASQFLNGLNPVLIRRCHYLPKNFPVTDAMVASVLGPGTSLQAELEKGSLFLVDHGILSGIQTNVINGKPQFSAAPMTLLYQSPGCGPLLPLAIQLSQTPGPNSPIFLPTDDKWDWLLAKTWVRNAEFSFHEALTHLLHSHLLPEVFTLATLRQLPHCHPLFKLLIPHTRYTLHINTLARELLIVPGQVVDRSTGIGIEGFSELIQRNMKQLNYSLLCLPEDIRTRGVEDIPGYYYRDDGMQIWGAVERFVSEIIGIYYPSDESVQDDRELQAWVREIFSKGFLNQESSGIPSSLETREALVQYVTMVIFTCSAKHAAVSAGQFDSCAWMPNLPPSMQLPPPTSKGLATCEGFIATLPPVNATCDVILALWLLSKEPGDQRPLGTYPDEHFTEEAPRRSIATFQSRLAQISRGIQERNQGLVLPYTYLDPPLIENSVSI
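Purified human 15hLO-2 (50 nM final) preincubated with compounds 15 min at room temperature in 25 mM Hepes pH 7.5, 0.01% Triton X-100, then 45 uM arachidonic acid added for 90 min; hydroperoxide detected via ferrous/xylenol orange, 573/405 nm absorbance ratio.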
PNC assembly inh – inhibitors of perinucleolar compartment assembly; PC3M PTB-GFP, PNC prevalence imaging, 16 h; hits give low values; activity change (PNC), negative = inhibition, % at 10 µM; AID 2417; 140,000 tested, 3.1% active;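 active means readout at or below -70, meaning at least 70% loss of cells showing the perinucleolar compartment, a nuclear body marking cancer cells; inconclusive means readout between -30 and a set limit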;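 further: plate controls were DMSO wells for no effect and camptothecin positive control wells for full effect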
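PC3M cells stably expressing PTB-GFP, 750–1000 cells/well, treated 16 h at 37 °C with compound (23 nl of library stock), in duplicate. After paraformaldehyde fixation and Hoechst stain, imaged at 20x; PNC prevalence scored by image analysis.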
* hit, by the source's call; ? = inconclusive; · = not tested or not shown; [ ] = another dose, or the depositor's remark. The list is not random: actives were taken first. Their share in the collection is about 3%. Unless noted, the call rests on the fitted dose curve; in most records, active means well fitted curve in the direction sought with a large enough effect; inconclusive means small, poorly fitted or top-dose-only effect, or another doubt; inactive means no such curve, though single readings can be large; an effect the other way counts as inactive or inconclusive. Unless noted, on the % scale 0 is the no-effect control and ±100 the full control effect.

SMILES	12-hLO inh	IMPase cell inh	ALOX15B inhib	PNC assembly inh
CCOc1ccccc1C1CC(c2ccc(Br)cc2)Nc2nc(N)nn21 (configuration not stated)	-11%	5	·	-114*
Cc1cnc(C)c(N(C)NC(=S)Nc2ccccc2)n1	1%	·	·	-109*
CCN(Cc1ccccc1)Cc1c(O)ccc2c(=O)c(-c3ccccc3Cl)coc12	·	-1	·	·
CN(C)c1ccc(-c2nc(N(C)Cc3ccco3)c3ccccc3n2)cc1	-11%	·	34%	·
CCOc1ccc(NC(=O)CSc2nnc(C(C)C)n2CC)cc1	-3%	3	·	-119*
CCOc1ccc(-n2c(N)c(C(=O)NCc3cccnc3)sc2=S)cc1	-20%	6	-3%	-15
Cc1nn(-c2ccccc2Cl)c(Cl)c1/C=N/Nc1nc2ccccc2s1	0%	·	·	-83*
CCCC[C@@H]1C[C@H]1C(NC(=O)c1ccc(C(F)(F)F)cc1)c1ccc(C(=O)OC)cc1 (some centres not stated)	2%	·	28%	·
CCOC(=O)C1=C(O)c2ccccc2C(=O)/C1=C\c1ccc(CC)cc1	?	9	10µM*	-16
Cc1cc(C)c2[nH]c(=O)c(CN(Cc3cccs3)C(=S)NCc3ccco3)cc2c1	-13%	·	·	-12
O=C1c2ccccc2C(=O)N1CCCc1nc2ccccc2c(=O)n1-c1cccnc1	-2%	-1	6%	-16
O=C1OC(CO)C(O)C(O)C1O (configuration not stated)	-1%	·	-4%	·
COc1ccc(CCNC(=O)C2CCN(S(=O)(=O)c3cc(OC)ccc3OC)CC2)cc1	1%	-1	-1%	-83*
CCC(=O)c1ccc(OCC(O)CN2CCN(C(c3ccccc3)c3ccccc3)CC2)cc1 (configuration not stated)	3%	22	·	66
O=c1[nH]c(/C=C/c2ccccc2OC(F)F)nc2c1cnn2-c1ccccc1	-1%	·	·	10
Cc1nc(-c2ccc(O)c(O)c2)cs1	-17%	1	?	?
COc1ccc(NC(=O)CNS(=O)(=O)c2ccc(Cl)cc2)cc1OC	1%	·	·	-114*
O=C(N/N=C/c1c(F)c(F)c(F)c(F)c1F)c1ccc(Cn2cc(Br)cn2)o1	-3%	·	·	-18
COC(=O)C1=C(C(=O)OC)[C@@H]2N(Cc3ccccc3)c3ccccc3[C@@]23C[C@@H](C(=O)OC)N(S(=O)(=O)c2cccs2)C3=N1	2%[11.4 µM]	·	·	·
CC(=O)Nc1c(Br)cc(N2C(=O)CCC2=O)cc1Br	-3%	3	·	21
COCCCN=C1NN=C(c2cc(C)n(Cc3ccco3)c2C)CS1	-6%	·	·	-108*
Cn1c(SCC(=O)Nc2sc3c(c2C#N)CCC3)nnc1C1COc2ccccc2O1 (configuration not stated)	-16%	4	-2%	-81*
N#CCC(=O)N/N=C/c1ccc(Sc2nc3ccccc3s2)o1	0%	-2	?	59
Cc1ccccc1NC(=O)CN1C(=O)S/C(=C\c2cccn2-c2cccc(C(=O)O)c2)C1=O	-10%	12	25µM*	?
O=C(Nc1ccccc1)Nc1ccc(F)c([N+](=O)[O-])c1	0%	·	·	2
SMILES	12-hLO inh	IMPase cell inh	ALOX15B inhib	PNC assembly inh
COc1ccccc1NC(=O)CNS(=O)(=O)c1ccccc1	0%	-4	-1%	-1
O=C(Cc1ccccc1)NC(NCCc1ccccc1)C(Cl)(Cl)Cl (configuration not stated)	2%	4	·	50
CC(=O)O[C@H]1C2OC(=O)C(C)=C2[C@@H]2OC(=O)[C@]3(CCC4OC41C)OC23 (some centres not stated)	-2%	·	·	-119*
CC(=O)c1ccc(NC(=O)c2cccs2)cc1	5%	10	-3%	-111*
O=C(CCc1ccccc1)NC(NC(=S)Nc1ccc(Br)cc1)C(Cl)(Cl)Cl (configuration not stated)	-9%	5	-8%	?
CCOC(=O)c1cccc(NC(=O)c2cnc3ccccc3n2)c1	-19%	17	7%	-12
CC(C)OC(=O)c1cc(-c2ccc(C=O)o2)ccc1Cl	-4%	·	·	?
Cc1ccc(S(=O)(=O)N2CCCN(S(=O)(=O)c3ccc4ccccc4c3)CC2)cc1	6%	-8	·	-100*
C=CCNC(=O)N1CCc2nc(CCCC)c3c(c2C1)CO[C@@H](C)C3	-2%[11.4 µM]	·	·	·
CCOC(=O)c1ccc(N=C2C(=S)N(c3ccc(C(=O)OCC)cc3)C(=N)N2/N=C/c2ccccc2)cc1	-5%	10	·	-86*
C=CCNc1nc(-c2ccc(Cl)cc2)cs1	0%	5	9%	49
Cc1cccc(C(=O)Nc2sc3c(c2C(=O)O)CCCC3)c1	·	-1	·	·
CC(=O)c1cc(-c2ccccc2)n(CC(=O)Nc2cccc(C)c2)c1C	2%	·	·	2
COc1ccc(-c2[nH]c(-c3ccc(Cl)cc3)nc2SCC(=O)NCC2CCCO2)cc1 (configuration not stated)	·	5	·	·
CCOC(=O)c1nn(-c2ccc(Cl)cc2)c2nnc(Cc3ccc(C)cc3)c(=O)n12	2%	·	·	-109*
CCC1=NN=C(c2ccc(F)cc2)C(c2c[nH]c3ccccc23)N1O (configuration not stated)	-7%	-19	·	-100*
Cc1cc(S(=O)(=O)Nc2ccccc2C(=O)O)ccc1Cl	0%	3	-3%	-117*
CCCCN(CC)CCCNC(=O)CC1Oc2ccccc2NC1=O (configuration not stated)	5%	-2[1.84 µM]	15%[11.4 µM]	-109*
CCOc1ccccc1NC(=O)c1cccc(NC(=O)c2ccco2)c1	0%	4	8%[2.29 µM]	-86*
O=c1cc(-c2cccc(O)c2O)oc2ccccc12	?	10	16µM*	·
C/C=C/c1ccc(OCCCCOc2ccccc2F)c(OC)c1	-3%	·	·	-125*
Cc1csc(CCc2nc(C)cs2)n1	1%	2	-3%	51
CC(C)(C)C(=O)CSc1nc2ncc(Br)cc2[nH]1	-2%	-2	4%	-98*
COC(=O)Nc1ccc(Oc2ccccc2)cc1	-3%	-1	-4%	-93*
C=CCn1c(N)c(C(=O)NCc2cccnc2)sc1=S	-1%	-10	-11%	18
SMILES	12-hLO inh	IMPase cell inh	ALOX15B inhib	PNC assembly inh
COCCCNC(=O)C1CCCN(S(C)(=O)=O)C1 (configuration not stated)	-1%	·	·	35
Cc1ccc(-c2cc(-c3ccccc3C)[nH]n2)c(O)c1	-29%	10	·	26
COc1ccccc1OCc1ccc(C(=O)NN)cc1	2%	-2	3%	-1
CC(=O)c1cccc(NS(=O)(=O)c2cccc(C(=O)O)c2)c1	-2%	·	·	·
COc1ccc(OC)c(NC(=O)c2cc3n(n2)C(C(F)(F)F)CC(c2ccc4c(c2)OCO4)N3)c1 (configuration not stated)	2%	-2	3%	-24
CCOc1ccc(C(C)(C)C)cc1S(=O)(=O)N1CCOCC1	-1%	9	6%	-97*
N#C/C(=C/c1ccc(N2CCCCC2)o1)C(=O)Nc1ccc2ccccc2c1	0%	·	·	-91*
